Measurements as given in the supplement of paper PMC7366291.
± gives the standard deviation of the averaged measurements.

tested on: Danio rerio Tg(wt1b:EGFP) embryo, pronephros; assay: pronephric angle neck segment to proximal convoluted tubule (mean of left and right), fold change vs DMSO control; higher = larger pronephric angle; conditions: 25 µM; exposure: 24-48 hpf
Procedure, shortened: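 In HEPES-buffered E3 with 0.003% PTU and 0.5% DMSO, dechorionated Tg(wt1b:EGFP) zebrafish embryos were exposed to 25 μM compound from 24 to 48 hpf at 28.5°C. Pronephroi were then imaged dorsally at 470 nm in 10 z-slices, in 96-well plates filled with agarose. On maximum projections, a Fiji macro turned 16 manually placed reference points into distances and angles, and values more than 2 SD from the feature mean were excluded. Features are fold changes relative to the mean of DMSO-treated embryos from the same day.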

SMILES	pronephric angle neck segment
Cc1cn[nH]c1 [Fomepizole]	1.01 ± 0.018
COc1cc(-c2ccc(=O)[nH]n2)ccc1OC(F)F [Zardaverine]	0.994 ± 0.013
CC(C)(C)NCC(O)c1cc(O)cc(O)c1 (centres undefined) [Terbutaline hemisulfate]	1.01 ± 0.039
Nc1nc(Cl)nc2c1ncn2[C@H]1C[C@H](O)[C@@H](CO)O1 [Cladribine]	1.005 ± 0.0066
